Experimental data published in the supplement of paper PMC6522484.
± gives the standard deviation of the averaged measurements.

What was measured:
DLD1 [1] = assay: cell viability (CellTiter-Glo) relative to plate median (fraction of plate median); higher = more viable cells; settings: 5 µM; treatment time 24 h; reporter: 7TFP
Method in brief: (§1)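 On parallel plates, a Tecan F500 reader recorded either firefly luciferase or CellTiterGlo luminescence. The plates held colorectal cancer cells stably transduced with lentiviral TCF/Wnt firefly luciferase reporters (7TFP or TCF4/Wnt), seeded in 384-well format and treated 24 h later with library compounds at a final 5 µM for 24 h. Per-well signals were normalised to the plate median (webcellHTS2, additive, no log transformation), and two independent replicates were averaged.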

HCT116 = assay: as above; settings: 5 µM; treatment time 24 h; reporter: TCF4/Wnt
Method in brief: as §1

SW480 [2] = assay: as above; settings: 5 µM; treatment time 24 h; reporter: 7TFP
Method in brief: as §1

DLD1 [3] = assay: TCF/Wnt firefly luciferase reporter signal relative to plate median (fraction of plate median); higher = higher Wnt reporter signal; settings: 5 µM; treatment time 24 h; reporter: 7TFP
Method in brief: as §1

SW480 [4] = assay: as above; settings: 5 µM; treatment time 24 h; reporter: 7TFP
Method in brief: as §1

Row | SMILES | cell viability (DLD1 [1]) | cell viability (HCT116) | cell viability (SW480 [2]) | TCF/Wnt firefly luciferase reporter signal (DLD1 [3]) | TCF/Wnt firefly luciferase reporter signal (SW480 [4])
1 | CN(C)C(=O)Nc1ccc(Cl)c(Cl)c1 | 0.959 ± 0.035 | 0.989 ± 0.016 | 0.966 ± 0.042 | 1.14 ± 0.099 | 1.15 ± 0.078
2 | C=C(C)[C@@H]1C[C@H](O)[C@]2(C(=O)O[C@@H]3O[C@H](CO[C@@H]4O[C@H](CO)[C@@H](O[C@@H]5O[C@@H](C)[C@H](O)[C@@H](O)[C@H]5O)[C@H](O)[C@H]4O)[C@@H](O)[C@H](O)[C@H]3O)CC[C@]3(C)[C@H](C[C@H]4OC(=O)C[C@@H](O)[C@]5(C)[C@@H]4[C@@]3(C)CC[C@H]5C(=C)C)[C@@H]12 [22alpha-hydroxychiisanoside (4)] | 0.87 ± 0.055 | 0.878 ± 0.06 | 0.937 ± 0.033 | 0.803 ± 0.0042 | 0.951 ± 0.029
3 | Cn1c(=O)[nH]c2ncn(C)c2c1=O | 0.987 ± 0.13 | 1.04 ± 0.021 | 1.02 | 1.05 ± 0.13 | 1.02 ± 0.072
4 | CC1=C(C(=O)O)N2C(=O)[C@@H](NC(=O)[C@H](N)C3=CCC=CC3)[C@H]2SC1 | 0.978 ± 0.073 | 0.958 ± 0.018 | 0.948 ± 0.021 | 1.01 ± 0.09 | 1.02 ± 0.021
5 | C=C(C)[C@@H]1CC[C@]2(C(=O)O[C@@H]3O[C@H](CO[C@@H]4O[C@H](CO)[C@@H](O[C@@H]5O[C@@H](C)[C@H](O)[C@@H](O)[C@H]5O)[C@H](O)[C@H]4O)[C@@H](O)[C@H](O)[C@H]3O)CC[C@]3(C)[C@H](C[C@@H](O)[C@@H]4[C@@]5(C)[C@@H](CC(=O)O)OC(C)(C)[C@@H]5CC[C@]43C)[C@@H]12 [Isochiisanoside (6)] | 0.92 ± 0.055 | 0.934 ± 0.0028 | 0.915 ± 0.066 | 0.953 ± 0.15 | 0.945 ± 0.0071
6 | C[C@]12CCC(=O)C=C1CC[C@@H]1[C@@H]2[C@@H](O)C[C@@]2(C)[C@H]1CC[C@]2(O)C(=O)COC(=O)CCC(=O)O | 1.07 ± 0.042 | 1.11 | 1.03 ± 0.035 | 1.01 ± 0.02 | 1 ± 0.099
7 | C[C@@H]1CC[C@@]2(OC1)O[C@H]1C[C@H]3[C@@H]4CC=C5C[C@@H](O)CC[C@]5(C)[C@H]4CC[C@]3(C)[C@H]1[C@@H]2C | 1.01 ± 0.14 | 0.973 ± 0.025 | 0.93 ± 0.046 | 0.89 ± 0.063 | 0.998 ± 0.06
8 | Oc1c(I)cc(Cl)c2cccnc12 | 1.06 ± 0.21 | 0.949 ± 0.12 | 1.13 ± 0.042 | 1.2 ± 0.27 | 1.14 ± 0.11
9 | COc1ccc(C(=O)CC(=O)O)c2c1C=CC(C)(C)O2 | 1 ± 0.013 | 0.978 ± 0.19 | 0.961 ± 0.098 | 0.991 ± 0.056 | 0.859 ± 0.042
10 | CO/N=C(\C(=O)N[C@@H]1C(=O)N2C(C(=O)OCOC(=O)C(C)(C)C)=C(/C=C\c3scnc3C)CS[C@H]12)c1csc(N)n1 | 1.025 ± 0.0071 | 0.985 ± 0.0042 | 0.901 ± 0.0071 | 0.809 ± 0.029 | 0.854 ± 0.14
11 | CCN(CC)CC(=O)Nc1c(C)cccc1C | 1.05 | 1.1 ± 0.021 | 1.02 ± 0.021 | 1.06 ± 0.05 | 1.03 ± 0.021
12 | COc1ccc(C(=O)/C=C/c2ccccc2)cc1 | 0.964 ± 0.0028 | 0.977 ± 0.0085 | 0.972 ± 0.069 | 0.936 ± 0.04 | 0.944 ± 0.15
13 | CN1CCCN=C1/C=C/c1cccs1 | 0.984 ± 0.022 | 0.903 ± 0.093 | 1.05 | 1.135 ± 0.0071 | 0.994 ± 0.037
14 | O=C(O)c1cccnc1 | 1.05 ± 0.042 | 1.01 ± 0.11 | 1.06 ± 0.05 | 0.969 ± 0.039 | 0.976 ± 0.062
15 | NS(=O)(=O)c1cc2c(cc1Cl)NCNS2(=O)=O | 0.988 ± 0.1 | 1.02 | 1.04 ± 0.042 | 1.15 ± 0.071 | 1.1 ± 0.028
